# Compounds without any hit were thinned out: in the full panel of roughly 83,000, 20% have a hit.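 In brief: 96-well plates, 48 h treatment, single concentration, percent growth endpoint.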 A number with no mark means an inactive call. Calls of active or inactive are those of the source.
# System: NCI-H322M lung
# Assay: NCI-60 one-dose screen, 48 h (100 = growth as untreated, 0 = no growth, -100 = all killed)
# Settings: 10 µM unless noted
# Procedure: Growth inhibition of the NCI-H322M human Non-Small Cell Lung tumor cell line is measured as a screen for anti-cancer activity. Cells are grown in 96 well plates and exposed to the test compound for 48 hours. Compounds are tested at a single concentration, which is 10^-5 M for most compounds. The reported endpoint is percent growth (GI% or GIPRCNT), where numbers from 0 - 100% represent growth inhibition, and numbers from -100% - 0 represent cell death. For example, a value of 40 represents 60% growth inhibition. A value of 0 means no net growth occurred over the course of the experiment. A value of -40 indicates 40% of cells at the beginning of the experiment died by the end of the experiment. A value of -100 means all cells are dead at the end of the experiment.
# NCI-60 Human Tumor Cell Lines Screen was performed using the standard one-dose NCI protocol, which is described in more detail at https://dtp.cancer.gov/discovery_development/nci-60/default.htm.
# Compounds with GIPRCNT values below 10 were considered active. Activity score was based on GIPRCNT using the following formula: […]
# Score is 0 for GIPRCNT values of 100 or above, 50 for GIPRCNT values of 0, and 100 for GIPRCNT values of -100.
row,Structure (SMILES),growth
1,N=c1ccc2nc3ccc(N)cc3sc-2c1,51.6%
2,CCN(CC)CCC(CNc1c2ccc(Cl)cc2nc2ccc(OC)cc12)c1ccccc1 (stereo not given),17.5%
3,Clc1ccc(-c2nc3ccccc3s2)cc1Cl,110%
4,CCc1cnc(=S)n(-c2ccccc2)c1,117%
5,COc1ccc(C2C=C(c3ccc(Cl)cc3)N=C3SC=C(C)N32)c(Br)c1 (stereo not given),55.2%
6,Cc1ccc2nc(Cl)cc(=O)n2c1,116%
7,O=C1/C(=C/c2ccc([N+](=O)[O-])cc2)CN(C(=O)CCN2CCC(=NO)CC2)C/C1=C\c1ccc([N+](=O)[O-])cc1,-18.7% (active)
8,ClC(Cl)c1nc(-c2ccccc2)nc2cc(-c3ccccc3)nn12,96.6%
9,C=C[C@@H]1C[C@H](O)Cc2ccccc2N1,125%
10,N#Cc1ccc(N2Cc3ccccc3OC3=C2C(=O)c2c(O)ccc(O)c2C3=O)cc1,66.8%
11,CCCCCCCCCCCC(=O)NCCC[N+](C)(C)CC(=O)[O-],96.6%
12,COc1ccc(C(=O)NC(=O)Nc2cc3c(cc2F)/C(=C/c2[nH]c(C)c(CCC(=O)O)c2C)C(=O)N3)c(F)c1,63.9%
13,O=C(/C=C/c1c[nH]c2ccccc12)c1ccc(O)c(CN2CCN(c3ccc(F)cc3)CC2)c1,103%
14,CCOC(=O)CN1/C(=N/c2sc3c(c2C(=O)OCC)CCN(C(=O)OCC)C3)SC(=O)/C1=C\C(=O)OC,98.4%
15,COc1cc(/C(C#N)=C/c2ccc3c(c2OC)OCO3)cc2c1OCO2,35.2%
16,CN1C(=O)N(C)C2C1NN=c1s/c(=C\C=C\c3ccccc3)c(=O)n12 (stereo not given),68.4%
17,CCCCCCCCCCCCCCCCNC(=O)OC(C)C,-20.9% (active)
18,CCOC(=O)c1ccc2c(c1)nc(-c1ccc(OCc3ccccc3)c(OC)c1)n2-c1cc(C(C)(C)C)[nH]n1,92.8%
19,O=C(/C=C\c1cccc([N+](=O)[O-])c1)/C=C/c1cccc([N+](=O)[O-])c1,98.2%
20,COc1ccc2c(c1)[nH]c(=O)c1c3cc(OC)ccc3cn21,33.6%

row,Structure (SMILES),growth
1,Cc1cc(C)n(-c2nnc3n2N=C(c2ccc(-c4ccccc4)cc2)CS3)n1,71.1%
2,Cc1nc2cncc(C#Cc3cncc(C(=O)Nc4ccc(CN5CCN(C)CC5)c(C(F)(F)F)c4)c3)c2nc1C,8.94% (active)
3,Nc1ccc(C(=O)CSc2nc3ccccc3[nH]2)cc1,108%
4,CC12CCCC(CC(=O)c3[nH]c4ccccc4c31)C2 (stereo not given),35.7%
5,C=C(C)[C@@H]1C[C@@H]2Cc3cc(Cl)ccc3N1O2,111%
6,S=c1[nH]nc(-c2cc3ccc2CCc2ccc(cc2)CC3)n1C1CC1,105%
7,COc1ccc(C(=O)c2cc(OC)c(OC)c(OC)c2OC)cc1O,55.4%
8,N[C@@H]1CCN(C(=O)c2cc3cc(Cl)c(F)c(F)c3[nH]2)C1,87.1%
9,ClC(Cl)c1nc(-c2cccnc2)n2nc(-c3ccccc3)cc2n1,46.2%
10,Cc1ccc(Nc2nnc(-c3ccc(Cl)cc3)o2)c(C)c1,102%
11,C=C[C@@H]1C[C@@H]2Cc3cc(Cl)ccc3N1O2,130%
12,Nc1cccc(Cl)c1N,99.5%
13,COc1cc2c(=O)n(C3CCCCCC3)c3c4cc[nH]c4ncc3c2cc1OC,89.2%
14,O=S(=O)(c1ccc(OCCO)cc1)c1ccc(OCCO)cc1,91.8%
15,CCCCOc1ccc(/C=C2/SC(N3CCOCC3)=NC2=O)cc1OCC,94.3%
16,N/C(=N\C(N)=N\c1nc2ccccc2s1)c1cccc(Br)c1,81%
17,O=C1NC(=C(Cl)Cl)/C(=N/S(=O)(=O)N2CCC(C3(C(F)(F)F)N=N3)CC2)N1,95.8%
18,C=C[C@@H]1C[C@H](O)Cc2cc(F)ccc2N1,112%
19,CC(C)NCCCNC1=C(Cl)C(=O)c2ccccc2C1=O,105%
20,CC(C)CSc1nc(NN)c(C#N)c(-c2ccccc2)n1,89.5%

# Source: PubChem BioAssay (NCI)
